Several values for one entry are separate records, joined by “and”; a condition that tells them apart may be missing. Equal entries are not always repeated. Inconclusive results are not listed. Activity calls are given as the source filed them. Rule for the calls: active = hit-call score of the fitted dose curve at least 0.9, where 1 is the maximum; inconclusive = response in the unintended direction; inactive = score below 0.9.
Read-out: Cytochrome P450 2B6 (Homo sapiens) (UniProt P20813)
Assay: CLD_CYP2B6_48hr: CellzDirect (CLD) Gene Expression Assay for xenobiotic metabolism (CYP2B6) at 48 hours (AID 2283699);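 note: actives raise transcript level above DMSO so potency reflects induction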
Method: CLD_48hr is a cell-based, multiplexed-readout assay that uses hepatocyte, a human liver primary cell, with measurements taken at 48 hours after chemical dosing in a 96-well plate.CLD_CYP2B6_48hr is one of 16 assay component(s) measured or calculated from the CLD_48hr assay. It is designed to make measurements of mRNA induction, a form of inducible reporter, as detected with chemiluminescence signals by Quantitative Nuclease Protection Assay (qNPA) technology.Data from the assay component CLD_CYP2B6_48hr was analyzed at the endpoint, CLD_CYP2B6_48hr, in the positive analysis fitting direction relative to DMSO as the negative control and baseline of activity. Using a type of inducible reporter, gain-of-signal activity can be used to understand changes in the reporter gene as they relate to the gene CYP2B6. Furthermore, this assay endpoint can be referred to as a primary readout. To generalize the intended target to other relatable targets, this assay endpoint is annotated to the cyp intended target family, where subfamily is xenobiotic metabolism.
Human hepatocyte cultures were treated daily for two consecutive days with fresh dosing solutions containing appropriate concentrations of the 320 ToxCast chemicals (chemical identities were blinded to CellzDirect and other ToxCast collaborators), vehicle control (0.2% DMSO), and positive control inducers as summarized in Table 1. Due to the large number of treatment groups and chemicals examined, the ToxCast chemicals were divided into two groups (spanning two independent cultures of hepatocytes from separate donor preparations (Hu778: ToxCast plates 1 and 2; Hu776: ToxCast plates 3 and 4). Each preparation of human hepatocyte cultures was treated with respective vehicle control, medium only control, set of six positive controls/reference chemicals for the five hepatic receptor pathways, and a subset of eight of the ToxCast chemicals (indoxacarb, pyrithiobac-sodium, norflurazon, cyhalofop-butyl, methomyl, thiram, acetochlor, and propiconazole). These replicate data, coupled with internal replicates designed within the blinded ToxCast chemical library, provided additional data to evaluate interindividual differences between hepatocyte preparations and their potential impact on chemical profiles.Cell morphology and integrity were evaluated using phase-contrast microscopy as an indicator of hepatocyte cell health (Tyson & Green, 1987). Cultures for each treatment group (i.e., media, vehicle [0.2% DMSO], positive control inducers [multiple concentrations], and the ToxCast chemicals [multiple concentrations]) were observed and cell morphology was assessed relative to vehicle control cultures at each harvest time point (0, 6, 24, or 48 h). […] Images were evaluated at the conclusion of the study to assess changes in cell integrity and account for the effects of chemical exposure on uncharacteristic changes in concentration-dependent gene expression profiles. The results from these determinations of apparent cytotoxicity were annotated (yes/no) alongside the corresponding qNPA data for reference.At the conclusion of each treatment period, hepatocyte cultures (96-well) were washed with 1 volume of HBSS, lysed by addition of 25 ul ArrayPlate lysis buffer (HTG, Tucson, AZ), and 70 ul/well of Denaturation Oil, denatured by incubation at 95C for 10 min, and frozen at approximately -70C until analysis by nuclease protection assay (qNPA) (Roberts et al., 2007). For qNPA analysis, cell lysates were thawed at 50C for approximately 30 min, qNPA probes were added, and samples were incubated at 95C for 10 min to begin the detection process by denaturing the target RNA, dissociating the duplexes and secondary structure hybridization. At the conclusion of the hybridization period, S1 nuclease reagent was added to each sample to digest all nonprotected nucleotides at 50C for 60-90 min. […]

Compound	outcome	AC50
CCC(C)OC(=O)N1CCCCC1CCO (stereo not drawn)	inactive	–
COC(=O)c1cccc(C)c1S(=O)(=O)NC(=O)Nc1nc(OCC(F)(F)F)nc(N(C)C)n1	–	5.1 µM (active)
CCSC(=O)N(CC(C)C)CC(C)C	inactive	–
CC(C)(C)[C@@H](O)[C@@H](Cc1ccc(Cl)cc1)n1cncn1	inactive	–
CCN(CC)C(=O)c1cccc(C)c1	–	3.6 µM (active)
CN(C)C(=O)Nc1ccc(Cl)c(Cl)c1	–	3.85 µM (active)
CCCCOCCOCCOCc1cc2c(cc1CCC)OCO2	–	0.83 µM (active)
COC(=O)c1ccccc1S(=O)(=O)NC(=O)Nc1nc(OC(F)F)cc(OC(F)F)n1	inactive	–
CCCCCCC(C)OC(=O)COc1nc(F)c(Cl)c(N)c1Cl (stereo not drawn)	inactive	–
COC(=O)c1c(Cl)nn(C)c1S(=O)(=O)NC(=O)Nc1nc(OC)cc(OC)n1	inactive	–
CCNc1nc(N)nc(Cl)n1	inactive	–
C=CCOC(Cn1ccnc1)c1ccc(Cl)cc1Cl (stereo not drawn)	–	0.163 µM (active)
CCOC(=O)C(C)Oc1ccc(Oc2nc3ccc(Cl)cc3o2)cc1 (stereo not drawn)	inactive	–
C#CCOC(=O)[C@@H](C)Oc1ccc(Oc2ncc(Cl)cc2F)cc1	inactive	–
COC(=O)CSc1cc(N=c2sc(=O)n3n2CCCC3)c(F)cc1Cl	–	4.48 µM (active)
OB(O)O	inactive	–
CCOC(=O)COc1cc(-n2ncc(C(F)(F)F)c(C)c2=O)c(F)cc1Cl	inactive	–

Compound	outcome	AC50
CCN(Cc1c(F)cccc1Cl)c1c([N+](=O)[O-])cc(C(F)(F)F)cc1[N+](=O)[O-]	–	0.273 µM (active)
CCCCOC(=O)C(C)Oc1ccc(Oc2ccc(C(F)(F)F)cn2)cc1 (stereo not drawn)	inactive	–
CCC(O)=C1C(=O)CC(C(=O)O)CC1=O (stereo not drawn)	–	0.000247 µM (active)
CCCCCOC(=O)COc1cc(N2C(=O)C3=C(CCCC3)C2=O)c(F)cc1Cl	inactive	–
CCCN(CCC)C(=O)SCC	–	381 nM (active) and 209 nM (active)
CCCOC(=O)c1ccc(C(=O)OCCC)nc1	inactive	–
CCCN(CCC)c1c([N+](=O)[O-])cc(C(F)(F)F)c(N)c1[N+](=O)[O-]	–	3.56 µM (active)
CCCCC(CC)CN1C(=O)C2C3C=CC(C3)C2C1=O (stereo not drawn)	–	4.6 µM (active)
CC(C)(c1ccc(O)cc1)c1ccc(O)cc1	inactive	–
S=C(S)NCCNC(=S)S.[Mn+2].[S-]C([S-])=NCCN=C([S-])[S-].[Zn+2]	inactive	–
CCOC(=O)NCCOc1ccc(Oc2ccccc2)cc1	–	10.8 µM (active)
CCCCC(CC)COC(=O)c1ccccc1C(=O)O (stereo not drawn)	–	20 µM (active)
CCCCOC(=O)[C@@H](C)Oc1ccc(Oc2ccc(C(F)(F)F)cn2)cc1	inactive	–
c1ccc(Nc2ccccc2)cc1	–	4.79 µM (active)
CC1(C)C(C=C(Cl)Cl)C1C(=O)OCc1cccc(Oc2ccccc2)c1 (stereo not drawn)	–	3.87 µM (active)
c1ccc2[nH]c(-c3cscn3)nc2c1	inactive	–

— PubChem BioAssay (EPA / NIEHS)
